Measurements as given in PubChem BioAssay AID1626 (SRMLSC, 2009).
In all, about 220,000 compounds went through this assay and about 2,000 (0.91%) were called active. Inconclusive results (about 2%) are left out. Not all results are given here. Potency and affinity values are given separately. A number with no mark means an inactive call. Cut-off read from the data, not from the text of the source: inconclusive = inhibition above about 80% without an active follow-up result; inactive = below that; test concentration not stated here.

experiment: M. tuberculosis H37Rv growth inhibitors, H37Rv strain (AID 1626); settings: hits give high values, concentration not given here;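 note: bacteria incubated seven days before Alamar blue readout; 0% = bacteria only wells and 100% = bacteria with antibiotic wells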

SMILES | inhibition [%]
Nc1c(C(=O)NC23CC4CC(CC(C4)C2)C3)sc2nc3c(c(C(F)(F)F)c12)CCC3 | -10.2
COc1ccc(NC(=O)c2sc3nc(Cc4ccccc4)cc(C(F)(F)F)c3c2N)cc1OC | 7.82
CCNC(=S)Nc1sc2c(c1C#N)CCC(C)C2 (stereo not given) | 9.49
CN(C)c1ccc(N2CN=C3SCC(=O)N3C2)cc1 | -6.22
O=C1CSC2=NCN(c3ccccc3)CN12 | 5.48
Cc1ccc(N2CN=C3SCC(=O)N3C2)cc1C | 73.8
Cc1cc(C)cc(N2CN=C3SCC(=O)N3C2)c1 | 4.22
O=C1CN(C(=S)Nc2ccc(OC(F)F)cc2)CCN1 | 5.94
CCOc1cc(C=O)cc(Br)c1OCC(N)=O | -0.11
COc1ccc(/C(O)=C2/C(=O)C(=O)N(CCN3CCOCC3)C2c2cccnc2)cc1OC (stereo not given) | -6.27
COCc1cc(Sc2ccc(Cl)cc2)nc(C)n1 | 18.1
Cc1nc(CS(=O)c2ccc(Cl)cc2)cc(N2CCOCC2)n1 (stereo not given) | 5
Cc1ccc2nsnc2c1S(=O)(=O)N1CCCC1 | -7.86
CCOC(=O)Cc1csc(NC(=O)c2c(O)c3c(n(CC(C)C)c2=O)CCCC3)n1 | 71.9
CCCCCn1c(=O)c(C(=O)OCC)c(O)c2ccccc21 | -3.26
CCCCCCCCn1c(=O)c(C(=O)OCC)c(O)c2ccccc21 | 7.93
CC(C)CCn1c(=O)c(C(=O)Nc2ccccc2S(N)(=O)=O)c(O)c2ccccc21 | -11.9
O=c1cc(CN2CCCCC2)nc(C2CC2)[nH]1 | 3.51
Oc1ccc(-c2nccc(-c3cccs3)n2)cc1 | -3.17
Cc1ccc(C(=O)Nc2nccc(-c3cccs3)n2)cc1 | -6.72
Cc1ccc(C(C)C)c(OCC(O)CN2CCN(CCO)CC2)c1 (stereo not given) | 2.52
CN(C)/C=N/c1c(C#N)cnn1C | -9.88

SMILES | inhibition [%]
O=C(O)c1ccc(CN2C(=O)c3ccccc3S2(=O)=O)cc1 | -3.5
Cc1ccc(C(C#N)c2ccc3c(C(F)(F)F)cc(C(F)(F)F)nc3n2)cc1 (stereo not given) | 12
N#CC(c1ccccc1)c1ccc2c(C(F)(F)F)cc(C(F)(F)F)nc2n1 (stereo not given) | -11.8
Cc1ccc(C)c(-c2nc3cc(N)ccc3o2)c1 | 77.1
Cc1ccc2nc(-c3cc(N)cc(N)c3)oc2c1 | 56.3
CCc1ccc2oc(-c3cccc(N)c3)nc2c1 | 5.28
Nc1cccc(-c2nc3cc(S(=O)(=O)c4ccc5oc(-c6cccc(N)c6)nc5c4)ccc3o2)c1 | -1.41
Cc1ccc2nc(-c3cccnc3)oc2c1 | -9.72
Nc1ccc2oc(-c3cccc4ccccc34)nc2c1 | 4.7
CCc1ccc2oc(-c3cc(N)ccc3Cl)nc2c1 | 1.18
Cc1ccc(-c2nc3cc(N)ccc3o2)c(C)c1 | 8.94
CC(C)CNS(=O)(=O)c1ccc(CCC(=O)Nc2cc(Cl)ccc2Oc2ccccc2)cc1 | 9.05
CC(=O)Nc1cccc(Cn2cccn2)c1 | -6.83
Cc1ccc(C)c(S(=O)(=O)NC(Cc2c[nH]c3ccccc23)C(=O)O)c1 (stereo not given) | -3.14
Cc1ccc(N(C(=O)c2ccncc2)C2C=CS(=O)(=O)C2)cc1 (stereo not given) | -9.29
CCCCCCc1cc2cc(C(N)=O)c(=N)oc2cc1O | -2.17
CCCCCCc1cc2cc(C(=O)NCc3ccccc3)c(=N)oc2cc1O | -13.1
O=C1N=C(N2CCN(c3cccc4ccccc34)CC2)S/C1=C/c1cccs1 | 85.6
O=C1N=C(N2CCN(c3ccccc3)CC2)S/C1=C/c1cccs1 | 50.8
CCOc1ccc(NC(=O)NCCN2C(C)CCCC2C)cc1 (stereo not given) | -2.64
N#Cc1c(NC(=O)CSCC(=O)O)sc2c1CCCC2 | -15.3
O=C(Nc1nc2ccccc2[nH]1)c1ccccc1 | 19.3

SMILES | inhibition [%]
Cc1c(C(=O)Nc2ccncc2)oc2ccccc12 | -1.93
COc1ccc2oc(C(=O)Nc3nc4ccccc4[nH]3)c(C)c2c1 | 51.1
C/C(=N\Nc1nc2ccccc2[nH]1)c1cc2ccccc2o1 | 56.4
O=C(/C=C\c1ccc2c(c1)OCO2)Nc1nnc(SCC(=O)OCc2ccccc2)s1 | 20.4
CCOc1ccc(OCC)c(S(=O)(=O)NC2CC(C)(C)NC(C)(C)C2)c1 | -3.13
COc1cccc(CNC(=O)Cn2nc(-c3ccc(Cl)cc3)ccc2=O)c1 | 4.51
CCOC(=O)C(C)Sc1nc(=O)n2cc(C)ccc2n1 (stereo not given) | 3.92
Cc1ccc([N+](=O)[O-])cc1NCC(=O)NN | -8.54
N=C(N)SCc1nc2ccccn2c1Br | -11.2
c1ccc2c(SCc3cn4ccccc4n3)nncc2c1 | -2.83
CC(C)c1ccc2c(c1)C(c1cccs1)=NNC(c1ccncc1)=N2 | 0.38
COc1ccc(-c2nnc3ccc(SC(C(C)=O)C(C)=O)nn23)cc1OC | 2.29
COc1ccc(NC(C)=O)cc1C#N | 0.78
O=C1OC2(CCCCC2)OC(=O)C1=CNc1ccc2c(c1)OCO2 | 55.9
NS(=O)(=O)c1ccc(NC=C2C(=O)OC3(CCCCC3)OC2=O)cc1 | 4.66
COCCCNC(=O)Cn1cc(C(C)=O)c2ccccc21 | -10.3
CC1CCCC(NC(=O)COC(=O)[C@@H](NC(=O)c2ccco2)C(C)C)C1C (stereo not given in full) | -2.77
CCc1cc2cc(C(=O)Nc3ccccc3F)sc2s1 | 0.32
CCc1cc2cc(C(=O)N3CCN(c4ccccc4)CC3)sc2s1 | 2.92
Cc1ccc(NC(=O)c2cccs2)cc1 | -1.3
CC(C)(C)c1ccc(C(=O)Nc2ccc(F)cc2)s1 | 12.9
